# Measurements reported in PubChem BioAssay AID1159580 (chemical genetic matrix, 2015).
# Screen size: about 5,500 compounds; about 2,000 (36%) were called active. Inconclusive results (about 18%) are left out. The list shows a part of the results. Unmarked numbers belong to inactive results. Rule as the data show it: active = normalized growth mostly below about 0.91 (no sharp cut-off); inconclusive = no clear call, values can overlap the other calls; inactive = mostly above about 0.92.
# Test: chemical genetic growth profiling, strain panel (AID 1159580);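 also: tested at 20 µM; growth read once vehicle control cultures reached saturation at 30 °C; 1 = growth at the plate median or of vehicle wells; lower values mean less growth of the strain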
# Details: S. cerevisiae deletion strains, growth OD
# [1] = locus YHR030C, strain SLT2, stronger effect = lower value
# [2] = locus YHR079C, strain IRE1, stronger effect = lower value
# [3] = locus YJL095W, strain BCK1, stronger effect = lower value
# [4] = locus YJR066W, strain TOR1, stronger effect = lower value
# [5] = locus YLR113W, strain HOG1, stronger effect = lower value
# [6] = locus YNL183C, strain NPR1, stronger effect = lower value
# [7] = locus YOR231W, strain MKK1, stronger effect = lower value
# [8] = locus YPL256C, strain CLN2, stronger effect = lower value
smiles,measurement,setting,value
Cc1cc2nc3c(=O)[nH]c(=O)nc-3n(C[C@@H](O)[C@@H](O)[C@@H](O)COP(=O)(O)O)c2cc1C,normalized growth,[1],1.04
same,normalized growth,[2],1.04
same,normalized growth,[3],1.03
same,normalized growth,[4],0.966
same,normalized growth,[5],1.03
same,normalized growth,[6],0.97
same,normalized growth,[7],1.04
same,normalized growth,[8],1.04
Cc1cc2nc3c(=O)[nH]c(=O)nc-3n(CC(O)C(O)C(O)CO)c2cc1C (configuration not stated),normalized growth,"locus YAL021C, strain ccr4, stronger effect = lower value",0.995
same,normalized growth,"locus YAL026C, strain drs2, stronger effect = lower value",0.981
same,normalized growth,"locus YAL030W, strain snc1, stronger effect = lower value",0.944
same,normalized growth,"locus YBL061C, strain skt5, stronger effect = lower value",0.988
same,normalized growth,"locus YBR009C, strain hhf1, stronger effect = lower value",0.954
same,normalized growth,"locus YBR023C, strain chs3, stronger effect = lower value",1.01
same,normalized growth,"locus YBR171W, strain sec66, stronger effect = lower value",0.962
same,normalized growth,"locus YBR231C, strain swc5, stronger effect = lower value",1.01
same,normalized growth,"locus YBR279W, strain paf1, stronger effect = lower value",1
same,normalized growth,"locus YCL011C, strain gbp2, stronger effect = lower value",0.987
same,normalized growth,"locus YCL016C, strain dcc1, stronger effect = lower value",1.05
same,normalized growth,"locus YCL069W, strain vba3, stronger effect = lower value",0.959
same,normalized growth,"locus YCR088W, strain abp1, stronger effect = lower value",0.974
same,normalized growth,"locus YDL005C, strain med2, stronger effect = lower value",0.99
same,normalized growth,"locus YDL040C, strain nat1, stronger effect = lower value",0.982
same,normalized growth,"locus YDR001C, strain nth1, stronger effect = lower value",0.982
same,normalized growth,"locus YDR069C, strain doa4, stronger effect = lower value",0.964
same,normalized growth,"locus YDR137W, strain rgp1, stronger effect = lower value",1.05
same,normalized growth,"locus YDR159W, strain sac3, stronger effect = lower value",0.9
same,normalized growth,"locus YDR195W, strain ref2",1.01
same,normalized growth,"locus YDR297W, strain sur2, stronger effect = lower value",0.955
same,normalized growth,"locus YDR334W, strain swr1, stronger effect = lower value",0.932
same,normalized growth,"locus YDR335W, strain msn5, stronger effect = lower value",1.02
same,normalized growth,"locus YDR392W, strain spt3, stronger effect = lower value",0.91
same,normalized growth,"locus YEL003W, strain gim4, stronger effect = lower value",0.907 (active)
same,normalized growth,"locus YEL037C, strain rad23, stronger effect = lower value",0.974
same,normalized growth,"locus YEL061C, strain CIN8 (second series), stronger effect = lower value",0.962
same,normalized growth,"locus YER015W, strain faa2, stronger effect = lower value",0.97
same,normalized growth,"locus YER016W, strain bim1, stronger effect = lower value",0.994
same,normalized growth,"locus YER111C, strain swi4, stronger effect = lower value",1
same,normalized growth,"locus YER155C, strain BEM2 (second series), stronger effect = lower value",0.912
same,normalized growth,"locus YFR010W, strain ubp6, stronger effect = lower value",0.91
same,normalized growth,"locus YGL167C, strain pmr1, stronger effect = lower value",0.958
same,normalized growth,"locus YGL173C, strain kem1, stronger effect = lower value",0.974
same,normalized growth,"locus YGL227W, strain vid30, stronger effect = lower value",0.98
same,normalized growth,"locus YGL240W, strain doc1, stronger effect = lower value",0.927
same,normalized growth,"locus YGL253W, strain hxk2, stronger effect = lower value",1.01
same,normalized growth,"locus YHR013C, strain ard1, stronger effect = lower value",0.992
same,normalized growth,"locus YHR027C, strain rpn1, stronger effect = lower value",0.959
same,normalized growth,[1],0.959
same,normalized growth,[2],0.968
same,normalized growth,"locus YHR142W, strain chs7, stronger effect = lower value",1.01
same,normalized growth,"locus YJL092W, strain hpr5, stronger effect = lower value",0.98
same,normalized growth,"locus YJL095W, strain BCK1 (second series), stronger effect = lower value",0.985
same,normalized growth,[3],0.966
same,normalized growth,"locus YJL115W, strain asf1, stronger effect = lower value",0.969
same,normalized growth,"locus YJL129C, strain trk1, stronger effect = lower value",0.996
same,normalized growth,"locus YJL154C, strain vps35, stronger effect = lower value",0.967
same,normalized growth,"locus YJL164C, strain tpk1, stronger effect = lower value",0.924
same,normalized growth,"locus YJL166W, strain qcr8, stronger effect = lower value",0.94
same,normalized growth,"locus YJL187C, strain SWE1, stronger effect = lower value",0.974
same,normalized growth,[4],0.926
same,normalized growth,"locus YKL160W, strain elf1, stronger effect = lower value",1.03
same,normalized growth,"locus YKR026C, strain gcn3, stronger effect = lower value",0.982
same,normalized growth,"locus YKR091W, strain srl3, stronger effect = lower value",0.985
same,normalized growth,"locus YLL001W, strain dnm1, stronger effect = lower value",0.95
same,normalized growth,"locus YLL026W, stronger effect = lower value",0.973
same,normalized growth,"locus YLL041C, strain sdh2, stronger effect = lower value",1
same,normalized growth,"locus YLR027C, strain aat2, stronger effect = lower value",0.98
same,normalized growth,[5],0.957
same,normalized growth,"locus YLR221C, strain rsa3, stronger effect = lower value",0.937
same,normalized growth,"locus YLR258W, strain gsy2, stronger effect = lower value",1
same,normalized growth,"locus YLR262C, strain YPT6 (second series), stronger effect = lower value",0.988
same,normalized growth,"locus YLR320W, strain mms22, stronger effect = lower value",0.956
same,normalized growth,"locus YLR342W, strain FKS1, stronger effect = lower value",0.964
same,normalized growth,"locus YLR357W, strain rsc2, stronger effect = lower value",0.9
same,normalized growth,"locus YLR370C, strain arc18, stronger effect = lower value",1.01
same,normalized growth,"locus YLR384C, strain iki3, stronger effect = lower value",1.01
same,normalized growth,"locus YML120C, strain ndi1, stronger effect = lower value",0.918
same,normalized growth,"locus YMR058W, strain fet3, stronger effect = lower value",0.941
same,normalized growth,"locus YMR125W, strain sto1, stronger effect = lower value",0.985
same,normalized growth,"locus YMR129W, stronger effect = lower value",1
same,normalized growth,"locus YMR205C, strain PFK2, stronger effect = lower value",1
same,normalized growth,"locus YMR231W, strain pep5, stronger effect = lower value",0.968
same,normalized growth,"locus YNL071W, strain lat1, stronger effect = lower value",0.972
same,normalized growth,[6],0.933
same,normalized growth,"locus YNL209W, strain ssb2, stronger effect = lower value",1
same,normalized growth,"locus YNL248C, strain rpa49, stronger effect = lower value",0.997
same,normalized growth,"locus YNL322C, strain KRE1 (second series), stronger effect = lower value",0.996
same,normalized growth,"locus YNR049C, strain mso1, stronger effect = lower value",0.994
same,normalized growth,"locus YOR001W, strain rrp6, stronger effect = lower value",0.908
same,normalized growth,"locus YOR070C, strain gyp1, stronger effect = lower value",0.984
same,normalized growth,"locus YOR080W, strain dia2, stronger effect = lower value",0.989
same,normalized growth,"locus YOR083W, strain WHI5, stronger effect = lower value",0.951
same,normalized growth,"locus YOR106W, strain vam3, stronger effect = lower value",0.96
same,normalized growth,[7],0.966
same,normalized growth,"locus YOR265W, strain rbl2, stronger effect = lower value",0.973
same,normalized growth,"locus YOR270C, strain vph1, stronger effect = lower value",0.965
same,normalized growth,"locus YOR290C, strain snf2, stronger effect = lower value",1.01
same,normalized growth,"locus YPL051W, strain arl3, stronger effect = lower value",1.01
same,normalized growth,"locus YPL078C, strain atp4, stronger effect = lower value",1.02
same,normalized growth,"locus YPL106C, strain sse1, stronger effect = lower value",0.951
same,normalized growth,"locus YPL240C, strain hsp82, stronger effect = lower value",0.996
same,normalized growth,[8],0.98
